Compound activity (PubChem BioAssay)
D3 ag: agonists of human D3 dopamine receptor | P35462 | D3R DiscoveRx beta-arrestin cells, luminescence, 90 min | max activation, % | hit rate 0.58% among 410,000 | AID 652048; in the data active = max activation above about 30%; also: 0% is about no effect
Target sequence (P35462 whole entry, looked up): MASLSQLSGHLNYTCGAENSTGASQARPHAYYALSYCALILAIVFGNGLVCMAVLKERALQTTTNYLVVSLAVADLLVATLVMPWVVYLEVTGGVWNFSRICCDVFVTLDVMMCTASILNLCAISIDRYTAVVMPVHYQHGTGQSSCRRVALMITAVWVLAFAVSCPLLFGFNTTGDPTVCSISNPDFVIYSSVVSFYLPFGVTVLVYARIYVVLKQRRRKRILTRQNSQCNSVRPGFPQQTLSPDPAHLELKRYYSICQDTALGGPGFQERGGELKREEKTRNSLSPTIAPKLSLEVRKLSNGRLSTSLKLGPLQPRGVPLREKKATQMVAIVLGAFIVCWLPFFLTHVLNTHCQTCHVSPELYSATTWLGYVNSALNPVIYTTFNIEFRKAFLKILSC
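Cells at 1500/well, incubated overnight, then treated with pinned compounds (dopamine as control) for 90 min at 37 degrees C. DiscoveRx reagent added for 30 - 60 minutes at room temperature; luminescence read.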
TGFb inhibitor: TGF-b pathway inhibition; HepG2 CAGA-GFP TGF-b/SMAD3 reporter, GFP fluorescence, 18 h; TGF-beta stimulated, 500 pg/mL final; Potency, µM (series often up to 46.1 µM), inactives show at the top dose activity, negative = inhibition, most hits filed as inhibitors; hit rate 1.2% among 410,000; AID 588855; also: potency is read from the fitted curve at half-maximal effect; % is scaled to controls: 0 for no effect and ±100 for the full control effect; nearly all actives have a fitted effect of over 65% in size
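GFP signal (ex488/em500-530) from TGF-beta-stimulated HEPG2 CAGA-GFP cells, 500 pg/mL final, 18 h at 37 degrees C in DMEM plus 1% FBS, normalized to unstimulated and DMSO-stimulated controls.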
ATXN2 expr inh: reduces ATXN2 reporter expression in HEK-293 cells; hit rate 0.72% among 360,000; AID 1745845; Potency, µM (top dose mostly 57 µM), without a hit: at the top dose activity change, negative = inhibition, actives largely listed as inhibitors; HEK-293 ATXN2-luciferase reporter, luminescence, 24 h; also: potency is read from the fitted curve at half-maximal effect; % is scaled to controls: 0 for no effect and ±100 for the full control effect; nearly all actives have a fitted effect of over 55% in size
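ATXN2-luciferase reporter cells (luciferase flanked by upstream and downstream ATXN2 gene portions) were treated 24 h at 37 °C with compounds at up to 57 uM. SteadyGlo luminescence gave expression; GF-AFC fluorescence gave viability.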
S2 tox: viability counter-screen for ATXN expression inhibitors; S2 cells (HEK-293 line with an ATXN2-luciferase reporter) viability, CellTiter-Fluor protease fluorescence, 24 h; Potency, µM (top dose mostly 56.7 µM), actives largely listed as cytotoxic; hit rate 0.49% among 400,000; AID 651635; also: potency is read from the fitted curve at half-maximal effect; nearly all actives have a fitted effect of over 40% in size
HepG2 tox: HepG2 cytotoxicity, counter-screen for TGF-b inhibitors. Potency, µM (doses to about 46.1 µM), for the others: at the highest dose activity change, negative = cytotoxicity, actives largely listed as cytotoxic. HepG2 CAGA-GFP viability, ATP luminescence, 18 h. hit rate 0.76% among 410,000; also: potency is read from the fitted curve at half-maximal effect
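HepG2 CAGA-GFP cells (1000/well, DMEM with 1% FBS) received compound, then TGF-beta at 500 pg/mL final, and were incubated 18 hours at 37 degrees C. Viability was read by CellTiter-Glo luminescence. Media-only wells were set as complete cell-killing and DMSO as no toxicity.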
DRD3 antagonist: D3 dopamine receptor (human) antagonism. D3R cells, DiscoveRx beta-arrestin luminescence, antagonist mode; stronger effect = lower value. hit rate 2.5% among 360,000. P35462. max response, negative = inhibition, %; in the data active = max response below about -50%; inconclusive = no clear call, values can overlap the other calls; also: % is scaled to controls: 0 for no effect and ±100 for the full control effect
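Cells plated overnight at 1500 cells/well, then exposed to library compounds with dopamine controls for 90 minutes at 37 degrees C. DiscoveRx reagent added for 30–60 minutes at room temperature; luminescence read, quantitative HTS format.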
* marks the source's active call; other numbers are inactive results. Rows were chosen to be rich in hits. Some 4.7% of all compounds tested hit in one or more screens of this group. Unless noted, calls follow the shape of the dose curve; as a rule, active = well fitted curve in the direction sought with a large enough effect; inconclusive = small, poorly fitted or top-dose-only effect, or another doubt; inactive = no such curve, though single readings can be large; an effect the other way counts as inactive or inconclusive.

How did Cc1ccc2cc(CNC(C)CO)c(N3CCC(O)CC3)nc2c1 (stereo unspecified) do in these assays?
S2 tox: inactive

Results for CC(=O)c1ccc(NC(=O)Cn2cc(S(=O)(=O)Cc3cccc(Cl)c3)c3ccccc32)cc1 ?
D3 ag: -8.4; TGFb inhibitor: inconclusive; HepG2 tox: -55.9%

How did CN(C)c1cc[n+](CC(=O)c2ccc(-c3ccccc3)cc2)cc1 do in these assays?
D3 ag: -0.8; TGFb inhibitor: inconclusive; ATXN2 expr inh: 2.82µM*; S2 tox: inactive; HepG2 tox: -27.7%; DRD3 antagonist: -10.5

How did COc1ccc(-c2[nH]c(-c3ccc(F)cc3)nc2SCC(=O)NC2CCCC2)cc1 do in these assays?
D3 ag: -11.7; TGFb inhibitor: inconclusive; ATXN2 expr inh: 1.8%; S2 tox: inconclusive; HepG2 tox: -22.4%; DRD3 antagonist: -11.4

Results for Cc1cccc(/C=N/NC(=O)c2ccc(NC(=O)c3ccc(F)cc3)cc2)n1 ?
D3 ag: 1.6; TGFb inhibitor: -0.4%; ATXN2 expr inh: -15.9%; S2 tox: inconclusive; HepG2 tox: 1.3%; DRD3 antagonist: -2.7

How did CS(=O)(=O)c1ccc([C@@H](O)[C@@H](CO)NC(=O)C(Cl)Cl)cc1 do in these assays?
D3 ag: -24.9; TGFb inhibitor: 5.5%; ATXN2 expr inh: -8.9%; S2 tox: inactive; HepG2 tox: -13.8%; DRD3 antagonist: -51.2*

What do the screens show for `Cn1c(-c2ccc(Cl)cc2)cnc1N`?
D3 ag: -1.7; TGFb inhibitor: 1.0%; HepG2 tox: -17.5%; DRD3 antagonist: -28.0

What do the screens show for `CCSc1ncnc2nc[nH]c12`?
TGFb inhibitor: -2.6%; HepG2 tox: -54.2%

How did Cc1cccc(-c2nc(SCC(=O)N3CCc4ccccc43)c3c(=O)n(C)c(=O)n(C)c3n2)c1 do in these assays?
D3 ag: 8.9; TGFb inhibitor: -1.8%; ATXN2 expr inh: 4.1%; S2 tox: inactive; HepG2 tox: 3.8%

What do the screens show for `CCOc1ccc(CNC(=O)CN2N=C(c3ccccc3)CCC2=O)cc1OC`?
D3 ag: 49.5*; TGFb inhibitor: -20.0%; HepG2 tox: -15.7%

How did Fc1cccc(Cl)c1CSc1nnc(CNc2ccccc2)o1 do in these assays?
D3 ag: -5.7; TGFb inhibitor: -14.2%; ATXN2 expr inh: 11.6%; S2 tox: inactive; HepG2 tox: -19.1%; DRD3 antagonist: 1.4

How did CN=c1sc(C(=O)Nc2ccccc2)c(C)n1C do in these assays?
D3 ag: 5.7; TGFb inhibitor: -6.4%; ATXN2 expr inh: -6.9%; S2 tox: inactive; HepG2 tox: -0.8%; DRD3 antagonist: 7.7

How did O=c1ccc(N=Nc2ccccc2)ccc1O do in these assays?
D3 ag: -4.6; TGFb inhibitor: -25.1%; ATXN2 expr inh: inconclusive; S2 tox: 12.6µM*; HepG2 tox: 17.8µM*; DRD3 antagonist: -26.8

What do the screens show for `Cc1ccc(S(=O)(=O)N[C@H](C(=O)OCC(=O)NC(=O)c2cccn2C)C(C)C)cc1`?
D3 ag: 35.0*; TGFb inhibitor: 11.5%; ATXN2 expr inh: -12.1%; S2 tox: inactive; HepG2 tox: 4.1%; DRD3 antagonist: 2.4

Results for COc1cc(Br)cc(C=Nc2cccc(C(F)(F)F)c2)c1O ?
D3 ag: -14.2; TGFb inhibitor: inconclusive; ATXN2 expr inh: -24.5%; S2 tox: inactive; HepG2 tox: -0.1%; DRD3 antagonist: -80.7*

How did CC(=O)n1c2ccccc2c2c1c1ccccc1n2C do in these assays?
D3 ag: 13.4; TGFb inhibitor: 6.9%; ATXN2 expr inh: -11.2%; S2 tox: inactive; HepG2 tox: 7.7%; DRD3 antagonist: -56.2*

What do the screens show for `Cc1cnc2ccccc2c1/C=C/c1ccc(N)cc1`?
TGFb inhibitor: -18.3%; HepG2 tox: -27.6%

What do the screens show for `Cc1ccc(C)n1CCN1CCN(C(=O)c2ccco2)CC1`?
D3 ag: 4.6; TGFb inhibitor: -4.3%; ATXN2 expr inh: -4.7%; S2 tox: inactive; HepG2 tox: -5.1%; DRD3 antagonist: -11.1

How did O=C(/C=C/c1ccccc1Cl)c1ccccc(=O)c1O do in these assays?
D3 ag: -19.4; TGFb inhibitor: inconclusive; ATXN2 expr inh: 25.1µM*; S2 tox: inconclusive; HepG2 tox: -31.7%; DRD3 antagonist: -77.4*

How did NC(=O)c1sc2nc(-c3ccccc3)c3c(c2c1N)CCCC3 do in these assays?
D3 ag: 0.3; TGFb inhibitor: -27.2%; ATXN2 expr inh: 11.5%; HepG2 tox: -3.5%; DRD3 antagonist: 5.0

How did CC(=O)Nc1ccc(S(=O)(=O)/N=C2\C(=O)c3ccccc3C([O-])=C2n2cc[n+](-c3ccccn3)c2)cc1 do in these assays?
D3 ag: -14.1; TGFb inhibitor: inconclusive; S2 tox: inconclusive; HepG2 tox: -131.0%; DRD3 antagonist: 0.4

Results for COc1cc(OC)c(C2=NOC(C(=O)N3CCCc4ccccc43)C2)cc1Cl (stereo unspecified) ?
D3 ag: 31.5*; TGFb inhibitor: 11.3%; ATXN2 expr inh: -17.0%; S2 tox: inactive; HepG2 tox: 1.0%; DRD3 antagonist: 4.9

Results for COc1cccc(Cc2nc3cccnc3n2C2CCN(C(=O)c3n[nH]c4c3CCCC4)CC2)c1 ?
S2 tox: inactive

What do the screens show for `COc1ccc(-c2nnc(CSc3nc4ccccc4c(=O)n3CC(C)C)o2)cc1OC`?
D3 ag: 32.9*; TGFb inhibitor: inconclusive; ATXN2 expr inh: -16.1%; S2 tox: inconclusive; HepG2 tox: -7.0%; DRD3 antagonist: -13.6

What do the screens show for `CC(C)C[C@@H](CN)NC(=O)c1nc[nH]c1C(=O)N[C@@H](CC(C)C)C(=O)CNC[C@H](C)NC(=O)c1nc[nH]c1C(=O)N[C@@H](CC(=O)O)C(=O)O`?
D3 ag: 46.0*; TGFb inhibitor: 0.2%; ATXN2 expr inh: 4.9%; S2 tox: inactive; HepG2 tox: 2.6%; DRD3 antagonist: 1.8

What do the screens show for `COc1ccc(C2=C(C)C(=NCCCN3CCN(c4cc(C)ccc4C)CC3)NS2(=O)=O)cc1`?
D3 ag: -41.3; TGFb inhibitor: inconclusive; HepG2 tox: 10µM*
